This is a sample that favours compounds with a hit; in the whole collection about 5.3% have one here.
Six1-Eya2 blk – qHTS Assay for Inhibitors of the Six1/Eya2 Interaction; Homeobox protein SIX1 (Homo sapiens) + Protein phosphatase EYA2 (Homo sapiens), …; AlphaScreen GST-Six1/His-Eya2 binding, biochemical; stronger effect = lower value; activity change, % (concentration not given with the values); hit rate 0.56% among 360,000; AID 651725, 2012; in the data active = activity change below about -65%; inconclusive = mostly about -30% to -63%; note: % is set by controls: 0 for no effect and ±100 for the full control effect
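Homogeneous AlphaScreen proximity assay pairing GST-Six1 with His-tagged Eya2 (added as 5X mix: 250 nM and 500 nM) in 50 mM Tris pH 8.0, 300 mM NaCl, 1 mM TCEP. Glutathione donor and nickel acceptor beads; 1 h, 37 °C, dark.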
HP1b binding inh – HTS for Inhibitors of HP1-beta Chromodomain Interactions with Methylated Histone Tails; Chromobox protein homolog 1 (Homo sapiens), P83916; AlphaScreen HP1-beta / biotin-H3K9me3 peptide binding; Potency, µM (doses to about 114 µM), without a hit: top-dose activity change, negative = inhibition, hits mostly inhibitors; hit rate 0.56% among 390,000; note: potency is the fitted concentration of half-maximal effect; nearly all actives have a fitted effect of over 70% in size
Target sequence (P83916 whole entry, looked up): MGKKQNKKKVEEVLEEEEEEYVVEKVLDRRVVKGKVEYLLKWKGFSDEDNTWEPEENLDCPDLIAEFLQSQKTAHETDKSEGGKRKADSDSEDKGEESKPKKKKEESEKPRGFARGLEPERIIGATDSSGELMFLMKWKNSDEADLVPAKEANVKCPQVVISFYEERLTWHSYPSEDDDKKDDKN
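Compound inhibition of the preformed complex between 50 nM HP1-beta and 50 nM biotinylated H3K9me3 peptide was read by AlphaScreen. Buffer was PBS pH 7.4 with 0.01% Tween-20. Incubations ran 30 min at room temperature, with 10 ug/mL donor/acceptor beads.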
TDP1 block – qHTS Assay for Inhibitors of Tyrosyl-DNA Phosphodiesterase (TDP1) | Tyrosyl-DNA phosphodiesterase 1 (Homo sapiens), Q9NUW8 | recombinant TDP1, AlphaScreen DNA substrate cleavage | Potency, µM (highest dose often 130 µM), without a hit: at the highest dose activity change, negative = inhibition, hits mostly inhibitors | hit rate 0.28% among 350,000; note: potency is the fitted concentration of half-maximal effect; % is set by controls: 0 for no effect and ±100 for the full control effect; nearly all actives have a fitted effect of over 40% in size
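Recombinant human Tdp1 (E. coli-expressed, 1 nM final) preincubated with compounds 15 min at room temperature, then 5'-biotin/3'-phosphotyrosine-FITC DNA substrate (15 nM final) added for 5 min. AlphaScreen beads (10 ug/ml final) added 10 min; cleavage lowers signal.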
JMJD2A Tudor inh – qHTS Assay for Inhibitors of JMJD2A-Tudor Domain; Lysine-specific demethylase 4A (Homo sapiens), O75164; AlphaScreen JMJD2A-Tudor / H3K4me3 peptide binding; hit rate 4.4% among 390,000; Potency, µM (series often up to 114 µM), without a hit: at the highest dose activity change, negative = inhibition, hits mostly inhibitors; AID 504339, 2011; note: potency is the fitted concentration of half-maximal effect; % is set by controls: 0 for no effect and ±100 for the full control effect; nearly all actives have a fitted effect of over 50% in size
CtBP-E1A inh – qHTS Assay for Inhibitors of the CtBP/E1A Interaction; CtBP / adenovirus E1A interaction (AlphaScreen); AlphaScreen GST-E1A/His-CtBP binding, 1536-well; stronger effect = lower value; activity change, % (test concentration not listed); hit rate 0.49% among 340,000; AID 651724, 2012; in the data active = activity change below about -65%; inconclusive = mostly about -30% to -63%; note: % is set by controls: 0 for no effect and ±100 for the full control effect
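AlphaScreen with 125 nM GST-E1A and 125 nM His-CtBP (5X stocks) in Tris pH 8.0, 300 mM NaCl, BSA, Tween 20, TCEP. Compounds preincubated 2 h at 37 deg C, then glutathione donor/nickel acceptor beads added for 1 h at 37 deg C in dark.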
BAZ2B inh – qHTS Assay for Inhibitors of BAZ2B; Potency, µM (highest dose often 114 µM), for the others: top-dose activity change, negative = inhibition, actives largely listed as inhibitors; Bromodomain adjacent to zinc finger domain protein 2B (Homo sapiens), Q9UIF8; AlphaScreen BAZ2B-H3K14Ac peptide displacement; hit rate 4.4% among 360,000; note: potency is the fitted concentration of half-maximal effect; % is set by controls: 0 for no effect and ±100 for the full control effect; nearly all actives have a fitted effect of over 60% in size
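AlphaScreen displacement of biotin-H3(5-23)K14Ac peptide (50 nM final) from BAZ2B (50 nM final) in PBS pH 7.4, 0.01% Tween-20; complex preformed 30 min RT, then compounds (top 110 uM) 30 min RT, beads 20 min dark.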
Active calls of the source: *; u = inconclusive; x = not tested or not shown; [ ] = another dose, or the depositor's remark. Unless noted, calls come from the whole dose curve; as a rule, active = well fitted inhibition curve with a large enough effect; inconclusive = small, poorly fitted or top-dose-only effect; inactive = no such curve, though single readings can be large or run the other way.

SMILES | Six1-Eya2 blk | HP1b binding inh | TDP1 block | JMJD2A Tudor inh | CtBP-E1A inh | BAZ2B inh
CCc1ccc2oc(-c3ccc(C)c(NC(=O)Cc4ccccc4)c3)nc2c1 | x | 61% | 2%[12.3 µM] | -14% | x | 39%
Cc1cccc(NC(=O)c2cc(S(=O)(=O)NCCc3ccccc3)ccc2F)c1C | x | 26% | -3% | -12% | x | -1%
Cc1cccc(NC(=O)CN2C(=O)S/C(=C\c3cc(C)n(C)c3C)C2=O)c1 | -1 | 29% | 8% | -17% | -11 | 0%
O=C(NC(=S)NCCC1=CCCCC1)c1ccccc1Br | -1 | 20% | 0% | -6% | 7 | 50µM*
CC(=NNC(=S)N1CC2CCC(CC2)C1)c1cnccn1 | -92* | u | x | 11µM* | -94* | x
COc1ccc(-c2nc(S(=O)(=O)c3ccc(Cl)cc3)c(NCc3ccccc3)o2)cc1 | x | 60% | x | -25% | x | 13%
CCn1cc(C(=O)O)c(=O)c2cc(OC)ccc21 | -1 | -7% | 9% | 8.9µM* | -1 | u
COc1ccc(C2C=C(c3ccccc3)Nc3nc(NC(=O)/C=C/c4ccccc4)nn32)cc1 (stereo unspecified) | x | 49% | 6% | 2% | x | 4%
Cc1ccc(SC(C)C(=O)Nc2ncn[nH]2)cc1 (stereo unspecified) | -15 | 41% | -1% | -22% | -11 | 56µM*
CCC(C)n1c(-c2cccc(S(=O)(=O)N3CCOCC3)c2)n[nH]c1=S (stereo unspecified) | 1 | 47% | 0% | 5.6µM* | 5 | 7%
O=C(CSc1nnc2ccccn12)NC(=O)c1ccccc1Cl | -9 | u | 25µM* | -17% | -1 | x
Cc1cc(Cl)ccc1OCc1n[nH]c(=S)n1C1CCCCC1 | 2 | -10% | 5% | -34%[57.1 µM] | -4 | u
Cc1cccc(Cn2c(=O)n(-c3ccccc3C)c(=O)c3c2c2cc(C)ccc2n3C)c1 | x | 64% | 0% | 21% | x | -7%
CC(=O)N1CCN(CC(=O)Nc2ccc(C)c(S(=O)(=O)N(C)C)c2)CC1 | -6 | u | -3% | 5.6µM* | -1 | 79µM*
Cc1ccccc1Nc1oc(-c2ccccc2)nc1-c1ccccc1F | x | x | 4% | x | x | x
C=CCn1c(SCC(=O)NCC2CCCO2)nc2scc(-c3ccc(OC)cc3)c2c1=O (stereo unspecified) | -3 | 1% | 2% | -12% | -8 | 7%
Cc1c(OCC(=O)NCc2ccccn2)ccc2c3c(c(=O)oc12)CCCC3 | 4 | 14%[57 µM] | -19% | 50µM* | x | -13%
CCOC(=O)c1c(NC(=O)CSc2nnc(CNc3ccc(OC)cc3)n2C)sc(C)c1C | -29 | 20µM* | 7% | 50µM* | -25 | 45µM*
Cc1ccccc1OCc1nnc(SCc2cc(=O)c3ccc(C)c(C)c3[nH]2)n1C | x | 25%[57 µM] | 5% | -13% | x | 5%
CCn1c(=N)c(C(=O)NCc2ccccc2)cc2c(=O)n3cc(C)ccc3nc21 | x | 78% | x | 7% | x | 13%
CN1CCc2c(sc(NC(=O)c3ccc([N+](=O)[O-])o3)c2C(N)=O)C1 | u | -30% | 9% | u | -24 | 35µM*
COc1cccc(Nc2nc(-c3sc(NC(=O)CC(C)C)nc3C)cs2)c1 | -9 | -4% | 2% | u | -9 | u
COc1ccc(NC2=CC(=O)CC(c3ccc(C)cc3)C2)c(OC)c1 (stereo unspecified) | -3 | -16% | x | 79µM* | -3 | x
O=C(Nc1cc(C(F)(F)F)ccc1Cl)[C@H](O)CCc1ccccc1 | x | x | -7% | 26% | x | x
O=C(Nc1ccc2oc(-c3ccncc3)nc2c1)c1ccc(F)cc1 | 77 | 143% | 79µM* | u | 1 | 50µM*
SMILES | Six1-Eya2 blk | HP1b binding inh | TDP1 block | JMJD2A Tudor inh | CtBP-E1A inh | BAZ2B inh
CCOC(=O)C1=C(O)C(=O)C(C(=O)OCC)C1 (stereo unspecified) | -2 | u | x | 10µM* | 3 | x
CCCCCCCCC1CO1 (stereo unspecified) | x | x | 9% | x | x | x
C#CCOCCOCCOCCNc1nc(N2CCN(C(=O)[C@H](CCCCN)n3cc(CC(C)O)nn3)CC2)nc(N2CCN(C(=O)[C@H](Cc3ccc(O)cc3)n3cc(CCO)nn3)CC2)n1 (stereo partly specified) | 2 | 14% | x | -22% | 0 | x
CS(=O)(=O)N1CCN(c2ccc([N+](=O)[O-])c(NCc3ccccc3)c2)CC1 | -21 | -2% | 5% | -30% | -11 | -35%
COc1cccc(C2c3c(ncn(-c4ccncc4)c3=N)Oc3ccc4ccccc4c32)c1 (stereo unspecified) | x | x | 3% | u | x | x
CN(C)C(N)=NCCC[C@H](N)C(=O)O | 1 | 2% | 14%[56.1 µM] | 89µM* | -24 | x
Cc1ccc(-n2c(C)cc(/C=N/NC(=O)c3ccncc3)c2C)cc1C | -11 | -16% | 11% | u | -7 | 50µM*
Cn1c(SCC(=O)NC(c2ccccc2)c2ccccc2)nnc1-c1cccs1 | 6 | -11% | 8% | 50µM* | -4 | -5%
Cc1[nH]n(-c2ccccc2)c(=O)c1C(c1ccccc1[N+](=O)[O-])C(C#N)C#N (stereo unspecified) | -10 | 2% | x | u | x | u
Cc1cc(C)c2c(-n3cccc3)c(C(=O)NCc3cccc(F)c3)sc2n1 | x | -10% | 6% | -24% | x | -10%
N#Cc1nc(Nc2cc(Cl)cc(Cl)c2)nc(NC2CCCC2)n1 | x | x | -4% | -5% | x | x
c1ccc(Oc2cccc(OCCCn3cncn3)c2)cc1 | 4 | 46% | 7% | -6% | -2 | 11%
O=C(NCc1ccccc1Cl)C1CCN(S(=O)(=O)c2ccc3c(c2)CCCN3C(=O)C2CCC2)CC1 | x | 22%[57 µM] | -7% | -4% | x | 2%
O=C1N/C(=N/Nc2ccccc2)S/C1=C\c1ccccc1 | -7 | u | -10% | 45µM* | -8 | 40µM*
Cc1occc1C(=O)Nc1nn[nH]n1 | 9 | 0% | 2% | 45µM* | 4 | u
O=C(CSc1ccc(-c2ccco2)nn1)NCc1ccc(Cl)cc1 | 0 | 25% | 1% | -16% | -1 | -3%
CC(C)[C@@H](OCc1ccccc1)[C@H](C)/C=N\OC[C@@H](O)COCc1ccco1 | x | x | 2%[21 µM] | x | x | x

Screening results (PubChem)
